Unmarked numbers belong to inactive results. For part of these data: Measured potencies and affinities stand elsewhere. Activity calls are given as the source filed them. Unless noted, the rule behind the calls is not given here.

In PubChem BioAssay one finds growth inhibition, inhibition and outcome data, which are given here for 21 compounds.

Assay [1] in a line: antimalarial activity against Dd2 strain (AID 2302;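 active = growth inhibition above 50% at the single 2 µM test dose, taken to imply half-maximal potency below 2 µM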;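 note: 0% = DMSO untreated growth and 100% = chloroquine plus artemisinin killed control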). The conditions noted are these: P. falciparum Dd2 in RBCs, LDH growth readout, 72 h; at 2 µM; hits give high values.
A short description of assay [2]: HepG2 cytotoxicity, primary screen, cytotoxicity control for P. falciparum antimalarial project, cell-based, ATP luminescence (AID 2303;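 active = inhibition above 50%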;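 note: 0% = DMSO wells and 100% = digitonin-killed cells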). As to conditions: HepG2 viability, 24-48 h, at 10 µM, hits give high values.
Assay [3] concerns the target L-lactate dehydrogenase (Plasmodium falciparum (isolate CDC / Honduras)) (UniProt Q27743). Nature of the assay: PfLDH activity inhibition – cell lysate, 3D7 strain, counter-screen for P. falciparum growth inhibition project (AID 2304).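 Note: 0% = vehicle and 100% = reference inhibitor.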 The conditions noted are these: P. falciparum 3D7 crude extract, LDH APAD/NBT absorbance; at 2 µM; hits give high values. For orientation: A counterscreen serves to expose hits that act by an unwanted route or on another target.

A short description of assay [4]: inhibition of 3D7 malaria parasite growth – strain 3D7 (AID 2306).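 Note: 0% = DMSO wells and 100% = chloroquine plus artemisinin control wells.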 The conditions noted are these: P. falciparum 3D7 erythrocytic growth, LDH absorbance, 72 h; at 2 µM; hits give high values.
Assay [5] deals with Calcium-dependent protein kinase 1 (Plasmodium falciparum (isolate 3D7)) (UniProt P62344). Nature of the assay: PfCDPK1 kinase inhibitors, biochemical, TCAMS library (AID 1159585; cut-off not given, nearly all actives have IC50 up to about 0.98 µM;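 note: inhibitors leave more ATP so luminescence rises with inhibition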). As to conditions: recombinant PfCDPK1, Kinase-Glo ATP depletion luminescence.
The target of assay [6] is Plasmodium falciparum protein kinase 6 (PK6, PF3D7_1337100) (UniProt Q8IDW1). Nature of the assay: PfPK6 kinase inhibitors, biochemical, TCAMS library (AID 1159586). As to conditions: recombinant PfPK6, Kinase-Glo ATP depletion luminescence. For orientation: In Kinase-Glo more light means more ATP remaining.
The target of assay [7] is Protein kinase 7 (PK7), Plasmodium falciparum 3D7 (PF3D7_0213400) (UniProt Q7YTF7). Nature of the assay: inhibition of Plasmodium PK7 catalytic activity – biochemical, TCAMS antimalarial set, Kinase-Glo luminescence (AID 1159587). The conditions noted are these: recombinant PfPK7, Kinase-Glo ATP depletion luminescence.
Assay [8] deals with Calcium-dependent protein kinase 4 (Plasmodium falciparum (isolate 3D7)) (UniProt Q8IBS5). Nature of the assay: PfCDPK4 kinase inhibitors, biochemical, TCAMS library (AID 1159588; cut-off not given, nearly all actives have IC50 up to about 0.91 µM). As to conditions: recombinant PfCDPK4, Kinase-Glo ATP depletion luminescence.
Chain of Calcium-dependent protein kinase 4 (Plasmodium falciparum (isolate 3D7)) (Q8IBS5 whole entry, looked up): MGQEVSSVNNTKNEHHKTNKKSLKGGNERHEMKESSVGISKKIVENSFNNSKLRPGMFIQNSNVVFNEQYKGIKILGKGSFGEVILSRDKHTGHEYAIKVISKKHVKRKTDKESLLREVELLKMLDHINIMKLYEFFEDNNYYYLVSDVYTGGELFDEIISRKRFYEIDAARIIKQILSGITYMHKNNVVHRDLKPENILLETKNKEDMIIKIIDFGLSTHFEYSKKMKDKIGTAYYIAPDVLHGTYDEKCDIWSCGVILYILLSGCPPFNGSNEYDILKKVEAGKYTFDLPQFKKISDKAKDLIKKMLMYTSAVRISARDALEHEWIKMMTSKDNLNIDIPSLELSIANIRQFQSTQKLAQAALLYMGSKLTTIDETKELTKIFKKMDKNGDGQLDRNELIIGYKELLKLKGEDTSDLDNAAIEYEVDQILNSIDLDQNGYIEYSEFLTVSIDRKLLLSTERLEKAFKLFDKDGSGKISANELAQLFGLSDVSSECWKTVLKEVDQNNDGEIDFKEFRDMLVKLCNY

Chain of Plasmodium falciparum protein kinase 6 (PK6, PF3D7_1337100) (Q8IDW1 1-305): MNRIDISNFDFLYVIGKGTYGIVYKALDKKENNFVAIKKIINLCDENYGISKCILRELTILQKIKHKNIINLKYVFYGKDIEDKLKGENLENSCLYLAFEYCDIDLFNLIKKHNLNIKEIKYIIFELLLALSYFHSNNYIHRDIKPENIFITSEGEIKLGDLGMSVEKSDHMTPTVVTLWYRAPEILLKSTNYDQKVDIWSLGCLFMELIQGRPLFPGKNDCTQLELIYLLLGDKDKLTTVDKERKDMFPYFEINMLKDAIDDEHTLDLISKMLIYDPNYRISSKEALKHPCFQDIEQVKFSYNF
Chain of Calcium-dependent protein kinase 1 (Plasmodium falciparum (isolate 3D7)) (P62344 whole entry, looked up): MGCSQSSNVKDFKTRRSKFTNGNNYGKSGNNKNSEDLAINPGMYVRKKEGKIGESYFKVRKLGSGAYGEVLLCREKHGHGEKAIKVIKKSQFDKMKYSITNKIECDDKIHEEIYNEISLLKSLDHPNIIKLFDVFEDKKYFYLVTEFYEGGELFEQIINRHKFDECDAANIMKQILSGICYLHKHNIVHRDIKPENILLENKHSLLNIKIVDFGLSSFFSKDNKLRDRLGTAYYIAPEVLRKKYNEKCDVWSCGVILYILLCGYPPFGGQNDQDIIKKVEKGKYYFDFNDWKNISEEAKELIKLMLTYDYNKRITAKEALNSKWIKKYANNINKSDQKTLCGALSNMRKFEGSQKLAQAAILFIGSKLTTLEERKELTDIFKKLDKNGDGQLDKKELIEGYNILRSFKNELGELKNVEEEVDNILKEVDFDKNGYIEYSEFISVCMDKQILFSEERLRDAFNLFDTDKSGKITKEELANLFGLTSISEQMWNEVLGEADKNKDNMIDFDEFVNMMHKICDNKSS
Chain of Protein kinase 7 (PK7), Plasmodium falciparum 3D7 (PF3D7_0213400) (Q7YTF7 1-343): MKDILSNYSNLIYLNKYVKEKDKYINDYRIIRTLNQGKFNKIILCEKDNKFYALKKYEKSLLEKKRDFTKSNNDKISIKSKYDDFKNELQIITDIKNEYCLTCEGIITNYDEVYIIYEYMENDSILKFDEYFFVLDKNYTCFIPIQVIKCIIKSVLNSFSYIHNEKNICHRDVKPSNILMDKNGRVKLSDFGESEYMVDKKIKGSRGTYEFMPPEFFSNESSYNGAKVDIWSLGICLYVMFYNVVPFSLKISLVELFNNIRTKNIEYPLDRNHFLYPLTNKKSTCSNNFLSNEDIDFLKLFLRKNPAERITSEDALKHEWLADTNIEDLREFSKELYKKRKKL
Chain of L-lactate dehydrogenase (Plasmodium falciparum (isolate CDC / Honduras)) (Q27743 whole entry, looked up): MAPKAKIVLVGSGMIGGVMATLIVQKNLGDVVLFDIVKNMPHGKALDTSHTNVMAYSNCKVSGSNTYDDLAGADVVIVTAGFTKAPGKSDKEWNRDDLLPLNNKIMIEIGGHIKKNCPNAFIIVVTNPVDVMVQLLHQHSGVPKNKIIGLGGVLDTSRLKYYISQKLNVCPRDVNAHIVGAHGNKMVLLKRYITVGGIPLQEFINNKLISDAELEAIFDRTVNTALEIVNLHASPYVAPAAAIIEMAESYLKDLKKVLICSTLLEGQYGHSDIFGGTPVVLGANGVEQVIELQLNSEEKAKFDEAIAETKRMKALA

`COc1cccc(Nc2nnc(SCC(=O)NNC(=O)c3ccccn3)s2)c1`: the growth inhibition in assay [1] was 95% (active); in assay [4] it was 99% (active). Further, the inhibition in assay [2] was 52% (active); in assay [3], -1%. The outcome in assay [5], in assay [6], in assay [7] and in assay [8] was inactive.

For the compound `COc1ccc(C(O)CNC(C)CCc2ccc(F)cc2)cc1C(F)(F)F` (stereo not drawn), the growth inhibition in assay [1] was 98% (active); in assay [4] it was 99% (active). The inhibition in assay [2] was 92% (active); in assay [3], 3%. Moreover, the result in assay [5], in assay [6], in assay [7] and in assay [8] was inactive.

Turning to `CCCCCCN=C(N)c1ccc2nc(-c3ccc(O)cc3)[nH]c2c1`, the growth inhibition is 99% (active) in assay [1] and 100% (active) in assay [4]. Also, the figures for the inhibition in assay [2] and in assay [3] were -3% and 1%, respectively. Besides, the result in assay [5], in assay [6], in assay [7] and in assay [8] was inactive.

Regarding `CCOc1cc(C(=O)NC2CC(C)(C)N(C)C(C)(C)C2)ccc1-c1nc2cc(Cl)c(Cl)cc2[nH]1`, the values for the growth inhibition in assay [1] and in assay [4] were 49% and 101% (active), respectively. For the same compound, the values for the inhibition in assay [2] and in assay [3] were 64% (active) and 4%, respectively. In addition, the outcome in assay [5], in assay [6], in assay [7] and in assay [8] was inactive.

Take `Nc1nc(N)c2c(ccc3c2ccn3Cc2cc3c(cc2Cl)OCO3)n1`: the growth inhibition in assay [1] was 94% (active); in assay [4] it was 95% (active). The inhibition in assay [2] is 58% (active); in assay [3] it was -5%. In addition, the outcome in assay [5], in assay [6], in assay [7] and in assay [8] was inactive.

Consider `CC1CCC(NCc2c(O)ccc3ccccc23)CC1` (stereo not drawn), for which the growth inhibition was 77% (active) in assay [1] and 95% (active) in assay [4]. The inhibition in assay [2] was 13%; in assay [3], -1%. In addition, the outcome in assay [5], in assay [6], in assay [7] and in assay [8] was inactive.

`CCC1(c2ccccc2)N=C(N)N(CCCc2ccccc2)C1=O` (stereo not drawn): the figures for the growth inhibition in assay [1] and in assay [4] were 96% (active) and 90% (active), respectively. The inhibition in assay [2] was 17%; in assay [3], 1%. Moreover, the outcome in assay [5], in assay [6], in assay [7] and in assay [8] was inactive.

With `C#CCCC(=O)Nc1cccc(-c2cccc(-c3nc4ccc(C(F)(F)F)cc4[nH]3)c2)c1`, the results for the growth inhibition in assay [1] and in assay [4] were 45% and 90% (active), respectively. Also, the values for the inhibition in assay [2] and in assay [3] were 14% and -4%, respectively. Moreover, the outcome in assay [5], in assay [6], in assay [7] and in assay [8] was inactive.

`CN1CCN(Cc2cc(NC(=O)c3ccc(-c4ccc(Cl)cc4Cl)cc3)ccc2-c2ccccc2)CC1`: the growth inhibition in assay [1] is 21%; in assay [4], 95% (active). The values for the inhibition in assay [2] and in assay [3] were 52% (active) and 3%, respectively. The result in assay [5], in assay [6], in assay [7] and in assay [8] was inactive.

Consider `COc1ccc(NC(=O)[C@H](CC(C)C)Nc2cc(C)nc(NCCc3ccccc3OC)n2)cc1`, for which the growth inhibition in assay [1] was 68% (active); in assay [4], 99% (active). Further, the inhibition in assay [2] was 9%; in assay [3], -3%. Further, the outcome in assay [5], in assay [6], in assay [7] and in assay [8] was inactive.

As for `Cc1c(CCc2cccc(F)c2F)[nH]c2ccccc2c1=O`, the growth inhibition in assay [1] is 90% (active); in assay [4] it was 91% (active). In addition, the results for the inhibition in assay [2] and in assay [3] were 41% and 2%, respectively. Further, the outcome in assay [5], in assay [6], in assay [7] and in assay [8] was inactive.

For the compound `CC(=O)Nc1ccc(C#Cc2ccc(-c3c(C)[nH]c(C)c(Cl)c3=O)cc2)cc1`, the results for the growth inhibition in assay [1] and in assay [4] were 78% (active) and 90% (active), respectively. For the same compound, the inhibition in assay [2] was -3%; in assay [3], -7%. Further, the result in assay [5], in assay [6], in assay [7] and in assay [8] was inactive.

Regarding `O=[N+]([O-])c1ccc(Nc2nc(NCc3ccccc3)nc(NN=Cc3ccccc3[N+](=O)[O-])n2)cc1`, the growth inhibition was 99% (active) in assay [1] and 101% (active) in assay [4]. Besides, the inhibition was 18% in assay [2] and -9% in assay [3]. Further, the result in assay [5], in assay [6], in assay [7] and in assay [8] was inactive.

For the compound `OC1CCCN(Cc2ccc(-c3cccc(-c4nc5ccccc5[nH]4)c3)cc2)C1` (stereo not drawn), the results for the growth inhibition in assay [1] and in assay [4] were -3% and 86% (active), respectively. Also, the inhibition is 14% in assay [2] and 2% in assay [3]. The outcome in assay [5], in assay [6], in assay [7] and in assay [8] was inactive.

As to `O=C(CN(c1cccc(C(F)(F)F)c1)S(=O)(=O)c1ccc(Cl)cc1)NCCC(c1ccccc1)c1ccccc1`, the growth inhibition in assay [1] is 50% (active); in assay [4] it was 94% (active). Besides, the inhibition in assay [2] was 14%; in assay [3], -2%. Further, the result in assay [5], in assay [6], in assay [7] and in assay [8] was inactive.

Turning to `Cc1c(CNCCCNc2cc(=O)c3ccccc3[nH]2)sc(-c2ccco2)c1Br`, the growth inhibition in assay [1] is 39%; in assay [4] it was 93% (active). The inhibition was -4% in assay [2] and -1% in assay [3]. In addition, the result in assay [5], in assay [6], in assay [7] and in assay [8] was inactive.

Take `O=C(Nc1ccc(S(=O)(=O)N2CCOCC2)cc1)c1cc(-c2cc(Cl)ccc2O)n[nH]1`: the growth inhibition in assay [1] is 59% (active); in assay [4], 96% (active). Moreover, the inhibition was 40% in assay [2] and -3% in assay [3]. For the same compound, the result in assay [5], in assay [6], in assay [7] and in assay [8] was inactive.

`Cc1[nH]c2ccc(C#N)cc2c(=O)c1Br`: the growth inhibition in assay [1] was 61% (active); in assay [4], 91% (active). The inhibition was 2% in assay [2] and -1% in assay [3]. For the same compound, the outcome in assay [5], in assay [6], in assay [7] and in assay [8] was inactive.

Turning to `O=C(Nc1ccc(-c2cccc(-c3nc4ccccc4[nH]3)c2)cc1)Nc1ccc(Cl)c(Cl)c1`, the growth inhibition in assay [1] was 80% (active); in assay [4], 101% (active). Moreover, the figures for the inhibition in assay [2] and in assay [3] were 61% (active) and -2%, respectively. The outcome in assay [5], in assay [6], in assay [7] and in assay [8] was inactive.

`CCOc1ccc(-c2nonc2NC(=O)c2ccccc2OC)cc1OCC`: the growth inhibition in assay [1] was 99% (active); in assay [4] it was 100% (active). Further, the inhibition is 24% in assay [2] and -3% in assay [3]. In addition, the outcome in assay [5], in assay [6], in assay [7] and in assay [8] was inactive.

Consider `C=CCc1ccccc1OCC(O)CN(C1CCCCC1)C1CCCCC1` (stereo not drawn), for which the growth inhibition was 84% (active) in assay [1] and 93% (active) in assay [4]. The inhibition is 50% (active) in assay [2] and 1% in assay [3]. For the same compound, the result in assay [5], in assay [6], in assay [7] and in assay [8] was inactive.

The term inhibition denotes the relative decrease from the control value, in per cent.
